ALOX12 inh: inhibitors of human 12S-lipoxygenase ALOX12 | purified 12hLO, xylenol orange hydroperoxide absorbance | Potency, µM (series often up to 108 µM), usual class: inhibitors | hit rate 1.1% among 580,000 | AID 1671190
Target sequence (P18054 whole entry, looked up): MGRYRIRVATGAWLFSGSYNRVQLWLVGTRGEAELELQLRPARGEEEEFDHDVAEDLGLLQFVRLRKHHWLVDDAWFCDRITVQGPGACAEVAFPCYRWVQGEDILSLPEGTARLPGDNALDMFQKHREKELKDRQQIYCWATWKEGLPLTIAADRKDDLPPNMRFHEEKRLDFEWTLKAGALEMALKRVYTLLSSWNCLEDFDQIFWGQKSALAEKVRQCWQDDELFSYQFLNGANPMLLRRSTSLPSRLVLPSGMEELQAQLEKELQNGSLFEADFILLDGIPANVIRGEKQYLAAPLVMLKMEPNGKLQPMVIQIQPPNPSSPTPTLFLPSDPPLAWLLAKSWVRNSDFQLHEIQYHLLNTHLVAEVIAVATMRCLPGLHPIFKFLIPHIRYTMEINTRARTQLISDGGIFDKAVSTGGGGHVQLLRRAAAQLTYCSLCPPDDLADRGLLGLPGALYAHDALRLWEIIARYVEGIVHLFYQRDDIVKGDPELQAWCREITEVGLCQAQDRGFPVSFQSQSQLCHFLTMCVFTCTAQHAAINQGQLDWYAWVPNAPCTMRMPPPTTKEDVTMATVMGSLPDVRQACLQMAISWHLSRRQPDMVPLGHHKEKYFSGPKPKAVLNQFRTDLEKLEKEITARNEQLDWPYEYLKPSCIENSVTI
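Purified human 12hLO at 150 nM in 25 mM Hepes, 0.01% Triton X-100, pH 7.0, preincubated 15 min at room temperature with compound. Reaction started with 40 uM arachidonic acid, 30 min at room temperature. Hydroperoxide measured by Fe-xylenol orange, 573/405 nm absorbance ratio.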
gsp ag: agonists of gsp mutant (McCune-Albright syndrome) | gsp mutant cells, cAMP HTRF, 30 min | Potency, µM (titrated, usually from 76.9 µM), hits mostly activators | hit rate 0.13% among 340,000; active = well fitted activation curve with a large enough effect; inconclusive = small, poorly fitted or top-dose-only effect, or another doubt; inactive = no such curve, though single readings can be large or run the other way; cell line not stated here;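 note: phosphodiesterase inhibitor Ro 20-1724 added with compounds to block cAMP breakdown; nearly all actives have a fitted effect of over 60% in size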
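Cells in DMEM/10% FBS with G418 were pretreated with compounds in DMSO plus […] (300 uM stock) for 30 min at 37C. cAMP was measured by HTRF (cAMP-d2 plus anti-cAMP antibody-K) after 30 min at room temperature.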
gsp antagonist: antagonists of gsp mutant (McCune-Albright syndrome); gsp-mutant cells, cAMP HTRF, 30 min; hit rate 0.4% among 340,000; AID 624288; Potency, µM (highest dose often 76.9 µM), actives largely listed as inhibitors; calls by dose curve; cell line not stated here;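 note: intracellular cAMP measured with PDE inhibitor Ro 20-1724 present during compound exposure; nearly all actives have a fitted effect of over 65% in size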
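Cells in G418 medium, seeded 16-24 h, 37C; buffer exchange to DPBS + 1 mM CaCl2, 0.5 mM MgCl2, 0.05% BSA; cpds in DMSO + […] (300 uM stock), 30 min 37C; HTRF cAMP detection.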
Mito fusion yeast: blocks mitochondrial division or promotes mitochondrial fusion | S. cerevisiae fusion-defective mutant growth rescue, CellTiterGlo 48 h | Potency, µM (highest dose often 46.1 µM), most hits filed as activators | hit rate 0.23% among 320,000; note: nearly all actives have a fitted effect of over 45% in size
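S. cerevisiae fusion-defective temperature-sensitive mutants (e.g. fzo1-1, mgm1-5) grown 48 h at 37C in YPEG (ethanol/glycerol non-fermentable) medium with 23 nl compound per well; growth rescue read as CellTiterGlo luminescence.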
FUS suppressor: suppressors of FUS proteinopathy in yeast. Potency, µM (top dose mostly 76.6 µM), actives largely listed as activators. S. cerevisiae FUS-expressing, growth rescue, OD600, 24 h. hit rate 0.24% among 390,000; note: nearly all actives have a fitted effect of over 55% in size
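Compound concentration series was pinned onto galactose-induced FUS-expressing yeast seeded at OD 0.005. Plates sat 24hr at 30C; absorbance at 600 nm gave growth. DMSO served as background control.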
Of the large screens only hits and unclear results are named; the others gave an inactive call; ! = not confirmed by another sample. Sampled rows, rich in hits. Any-hit rate of the full collection: about 1.6%. Unless noted, calls come from the whole dose curve; as a rule, active = well fitted curve in the direction sought with a large enough effect; inconclusive = small, poorly fitted or top-dose-only effect, or another doubt; inactive = no such curve, though single readings can be large; an effect the other way counts as inactive or inconclusive.

COc1cc(C(=O)NNC(=S)NC(=O)c2ccccc2C)cc(OC)c1OC	none
Cc1cccc(C(=O)NC2C(=O)NNC2c2ccc(Cl)cc2)c1 (configuration not stated)	ALOX12 inh 14µM
Cc1ccc(/C=C/C(=O)c2ccc(C)cc2)cc1	gsp ag inconclusive
CCOC(=O)[C@]12CCCC=C1N(Cc1ccc(Cl)cc1Cl)C(=O)[C@H](CC(=O)N1CCCC1)C2	none (no result: gsp ag, gsp antagonist, Mito fusion yeast)
CC(OC(=O)c1ccccc1Nc1ccc(SC(F)F)cc1)C(N)=O (configuration not stated)	ALOX12 inh inconclusive, Mito fusion yeast 14µM (no result: FUS suppressor)
Brc1cccc(Oc2nc(-c3ccncc3)nc3ccccc23)c1	none (no result: gsp ag, gsp antagonist, Mito fusion yeast, FUS suppressor)
CC1CCC/C(=N/NC(=S)Nc2ccccc2)C1 (configuration not stated)	ALOX12 inh 28µM (no result: gsp ag, gsp antagonist, Mito fusion yeast, FUS suppressor)
COc1ccc(CNC(=O)C(C)Oc2ccc(CC(=O)O)cc2)cc1 (configuration not stated)	none (no result: gsp ag, gsp antagonist, Mito fusion yeast, FUS suppressor)
S=C(Nc1cccc2ccccc12)Nc1cccc2ccccc12	none (no result: Mito fusion yeast)
COc1cc(-c2cc(OC)c3c(C)oc(C)c3c(=O)c2)ccc1OC(=O)c1ccccc1Cl	ALOX12 inh inconclusive, FUS suppressor 12.6µM (no result: gsp ag, gsp antagonist, Mito fusion yeast)
Cc1cc(C)c(/C=N/Nc2cc(C(F)(F)F)ccc2Cl)c(C)c1	ALOX12 inh 13µM (no result: gsp ag, gsp antagonist, Mito fusion yeast, FUS suppressor)
Cc1ccccc1NS(=O)(=O)c1ccc2[nH]c3c(c2c1)CCCCC3	FUS suppressor 35.5µM (no result: gsp ag, gsp antagonist, Mito fusion yeast)
CCOC(=O)C1=C(C)NC(C)=C(C(=O)OCC)C1C(=O)OCC(=O)N1c2ccccc2CC1C (configuration not stated)	gsp antagonist 11µM!
CCCc1nnc(NC(=O)CCC(=O)O)s1	Mito fusion yeast 13µM
O=C(NCC1CC1)c1cccc(OC2CN(Cc3ccc(F)cc3Cl)C2)c1	none (no result: gsp ag, gsp antagonist, Mito fusion yeast, FUS suppressor)
O=C(O)CCCCCCNS(=O)(=O)Cc1ccccc1	none (no result: gsp ag, gsp antagonist, Mito fusion yeast, FUS suppressor)
CC(C)c1ccc(NC(=O)c2ccc(N(C)C)cc2)cc1	ALOX12 inh 45µM (no result: gsp ag, gsp antagonist, Mito fusion yeast, FUS suppressor)
COc1cccc(NC(=S)N/N=C2/CCCCc3ccccc32)c1	ALOX12 inh 44.7µM, gsp ag inconclusive, FUS suppressor inconclusive
CCn1c(COc2ccc(Cl)cc2C)n[nH]c1=S	ALOX12 inh 14µM (no result: gsp ag, gsp antagonist, Mito fusion yeast, FUS suppressor)
Cc1cccc(NC(=S)N2CCCCCC2)c1C	gsp ag inconclusive
COCCOC(=O)C1=C(C)NC(C)=C(C(=O)OC(C)C)C1c1cccc([N+](=O)[O-])c1 (configuration not stated)	Mito fusion yeast 21µM! (no result: gsp ag)
CN1CC2(CCN(Cc3ccccc3C#N)CC2)CC1C(=O)N1CCOCC1 (configuration not stated)	none (no result: gsp ag, gsp antagonist, Mito fusion yeast, FUS suppressor)
Cc1cc(Cl)ccc1OCCCc1n[nH]c(=S)n1C	ALOX12 inh 22µM (no result: gsp ag, gsp antagonist, Mito fusion yeast, FUS suppressor)
CCc1ccc(NC(=O)Nc2ccc3sc(NC(C)=O)nc3c2)cc1	ALOX12 inh 7.1µM (no result: gsp ag, gsp antagonist, Mito fusion yeast, FUS suppressor)
O=C1NC(c2ccc(Cl)c([N+](=O)[O-])c2)Nc2ccccc21 (configuration not stated)	ALOX12 inh inconclusive, gsp ag inconclusive
CCc1c(O)nc(SC2CC(=O)N(c3ccccc3)C2=O)[nH]c1=O (configuration not stated)	ALOX12 inh 10µM
COc1ccccc1-c1c(C(F)(F)F)oc2cc(OCC#N)ccc2c1=O	none (no result: gsp ag, gsp antagonist, Mito fusion yeast, FUS suppressor)
CCCn1c(SCC(=O)Nc2ccccc2C(=O)NC2CC2)n[nH]c1=O	gsp ag 44.7µM
C[n+]1c(-c2ccccc2)cc2c(=Cc3ccccc3)c3ccccc3n21	ALOX12 inh inconclusive, gsp ag inconclusive (no result: Mito fusion yeast, FUS suppressor)
Cc1cccc(NC(=S)NN=C2CCCC2)c1C	ALOX12 inh 28.2µM (no result: gsp ag, gsp antagonist, Mito fusion yeast, FUS suppressor)
Nc1nc2c(s1)C(c1c(Cl)cccc1Cl)CC(=O)N2 (configuration not stated)	ALOX12 inh 14µM (no result: gsp ag, gsp antagonist, Mito fusion yeast, FUS suppressor)
Cc1ccsc1/C=N/NC(=O)c1ccc(Cn2cc(Br)cn2)o1	none (no result: FUS suppressor)
CC1=NN(c2ccccc2)C(=O)/C1=C/c1ccc(Cl)cc1	ALOX12 inh 6.3µM
C/C(=N/Nc1ccccc1)c1ccc([N+](=O)[O-])cc1	ALOX12 inh 1.6µM (no result: gsp ag, gsp antagonist, Mito fusion yeast, FUS suppressor)

Assay outcomes deposited in PubChem by National Center for Advancing Translational Sciences (NCATS).
